Measurements taken from PubChem BioAssay.
The source made the active and inactive calls.

Assay: probe aXIP binding to arrayed compounds – biochemical, NeuroSMM set, 635/667 nm fluorescence, primary screen (AID 1119);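 note: probe is the protein aXip251-270 applied at 1 µg/mL to compound-printed slides; binding of probe to printed compounds measured as 667 nm fluorescence plus signal to noise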
Details: small-molecule microarray, higher = more signal, called active from +8 up or from −8 down

| Structure (SMILES) | composite Z-score |
| --- | --- |
| CC(C)(C)N1C(=O)[C@H]2[C@H]3[C@H](O)[C@H](O)CC(=O)[C@@H]3CC[C@H]2C1=O | 0.302 (inactive) |
| CC(=O)OC[C@H]1O[C@H](CC=NO[C@H](C)c2cn([C@H](CO)Cc3ccccc3)nn2)C=C[C@@H]1OC(C)=O | -0.0641 (inactive) |
| C=Cc1ccc([C@H]2N[C@H](C(=O)O)CC[C@@H]2C)cc1 | -0.602 (inactive) |
| O=C(C=Cc1ccc2c(c1)OCO2)c1ccc(F)cc1 | -0.188 (inactive) |
| C[C@@H]1CC[C@H]2C(=O)O[C@@H](Cc3ccccc3)CN2[C@H]1c1ccc(Br)cc1 | -0.358 (inactive) |
| C=CC1=C[C@H](O)[C@@H]2O[C@@H]2C12OCCCO2 | -0.174 (inactive) |
| CCN1C(=O)[C@H]2[C@H]3[C@H](O)[C@H](O)CC(=NO[C@@H](C)c4cn([C@H](CO)Cc5ccccc5)nn4)[C@@H]3CC[C@H]2C1=O | 0.299 (inactive) |
| CCOC(=O)[C@H](Cc1ccccc1)NC(=O)CCC1CC(OC(=O)NCc2ccc3c(c2)OCO3)CC2(CCCC(COC(=O)NCCC(C)C)O2)O1 (stereo partly specified) | 0.416 (inactive) |
| O=C1[C@H]2[C@H]3[C@H](O)[C@H](O)CC(=NOC[C@@H](O)COCc4ccco4)[C@H]3CC[C@H]2C(=O)N1C[C@@H]1CCCO1 | 0.382 (inactive) |
| CC(C)=NO[C@H](C)c1cn([C@H](CO)Cc2ccccc2)nn1 | -0.178 (inactive) |
| O=C1CCCC=C1C(O)CCCCBr (stereo unspecified) | 1.36 (inactive) |
| COC(=O)CC=C[C@@H](C)[C@@H](C=NOC[C@@H](O)[C@H]1O[C@@H]2OC(C)(C)O[C@@H]2[C@H]1O)NS(=O)(=O)c1ccc(C)cc1 | -0.72 (inactive) |
| CCOC(=O)[C@H](Cc1ccccc1)NC(=O)CCC1CC(OC(=O)NCCc2ccc(F)cc2)CC2(CCCC(COC(=O)NCc3ccccc3)O2)O1 (stereo partly specified) | 0.42 (inactive) |
| COC(=O)CC=C[C@@H](C)[C@@H](C=NOC(C)CN1CCCc2nc(C)c(C)cc21)OC (stereo partly specified) | 0.0236 (inactive) |
| O=C1CCCC=C1C(O)CCOC(c1ccccc1)(c1ccccc1)c1ccccc1 (stereo unspecified) | 0.142 (inactive) |
| C[C@@H]1C=CCC(=O)OC[C@H]2O[C@@H](C=C[C@@H]2O)[C@H](C)C=CCC(=O)OC1 | 4.07 (inactive) |
| CO[C@@H]1C=CCC(=O)N[C@@H](C)C(=O)OC[C@@H](OC)[C@H](C)CCCC(=O)OC[C@H]1C | -0.31 (inactive) |
| Cc1ccc(S(=O)(=O)OC[C@H]2CN3[C@H](c4ccc(Br)cc4)[C@@H](C)CC[C@H]3C(=O)O2)cc1 | -0.446 (inactive) |
| CC(C)=CCCC(C)=CCON=C1C[C@@H](O)[C@@H](O)[C@@H]2[C@@H]3C(=O)N(C4CCCCC4)C(=O)[C@@H]3CC[C@@H]12 | 0.244 (inactive) |
| O=C1C=C[C@@H](O)[C@@H]2[C@@H]3C(=O)N(C[C@@H]4CCCO4)C(=O)[C@@H]3CC[C@@H]12 | 0.681 (inactive) |
| CCOC(=O)[C@H](CC(C)C)NC(=O)CCC1CC(OC(=O)NCc2cccc3ccccc23)CC2(CCCC(COC(=O)NCCCN3CCCC3=O)O2)O1 (stereo partly specified) | -0.122 (inactive) |
| Cc1ccc(S(=O)(=O)N[C@H]2COC(=O)CC=C[C@@H](C)COC(=O)CC=C[C@@H]2C)cc1 | -0.821 (inactive) |
| Cn1c(=O)n2n(c1=O)[C@H]1[C@H](O)[C@@H]3O[C@@H]3C(=O)[C@H]1CC2 | -0.301 (inactive) |
| O=C1C[C@@H](O)[C@@H](O)[C@@H]2[C@@H]3C(=O)N(C[C@@H]4CCCO4)C(=O)[C@@H]3CC[C@@H]12 | -0.286 (inactive) |
| COc1ccc(O[C@H]2C=C[C@@H](c3ccccc3)O[C@@H]2CON=C2[C@H]3CCn4c(=O)n(-c5ccccc5)c(=O)n4[C@H]3[C@H](O)[C@@H]3O[C@H]23)cc1 | 0.125 (inactive) |

Assay: probe aNOTCH3 binding on compound microarray – biochemical, small-molecule microarray, 635/667 nm fluorescence, primary screen (AID 1120);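 note: probe is a biotin-tagged antibody raised against NOTCH3 rather than NOTCH3 protein; score merges spot fluorescence near 667 nm with spot signal to noise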
Details: higher = more signal

| Structure (SMILES) | composite z-score |
| --- | --- |
| CC(C)CCN1CCc2nc(COc3ccccc3)c3c(c2C1)CO[C@@H](C)C3 | -0.0343 |
| O=C(NN=C1C[C@@H](O)[C@@H](O)[C@@H]2[C@@H]3C(=O)N(Cc4ccccc4)C(=O)[C@@H]3CC[C@@H]12)OCc1ccccc1 | 0.0591 |
| CO[C@@H]1COC(=O)[C@@H](C)COC(=O)[C@@H](C)NC(=O)CC=C[C@@H]1C | -0.16 |
| CO[C@@H]1COC(=O)CC=C[C@@H](C)[C@@H]2C=C[C@H](O)[C@@H](COC(=O)CC=C[C@H]1C)O2 | -0.124 |
| COC(=O)[C@@H]1CC[C@H](C)[C@@H](c2ccc(C)cc2)N1C(=O)c1ccc(C=NO[C@H](C)c2cn([C@H](CO)Cc3ccccc3)nn2)cc1 | 0.217 |
| CCC=CCCC(OC(=O)c1ccc(Br)cc1)C1=CCCCC1=O (stereo unspecified) | 0.0836 |
| CO[C@H]1COC(=O)[C@@H](C)COC(=O)[C@H](COCc2ccccc2)NC(=O)CC=C[C@H]1C | -0.0077 |
| CCOC(=O)CCN1C(=O)[C@H]2[C@H]3[C@H](O)[C@H](O)CC(=NOCC(C)C)[C@H]3CC[C@H]2C1=O | -0.0377 |
| C#CCCCON=C1C[C@@H](O)[C@@H](O)[C@@H]2[C@@H]3C(=O)N(CC)C(=O)[C@@H]3CC[C@@H]12 | 0.0779 |
| CON=C1[C@H]2CCn3c(=O)n(-c4ccccc4)c(=O)n3[C@H]2[C@H](O)[C@@H]2O[C@H]12 | -0.0006 |
| CC(C)=CCCC(C)=CCON=C1C[C@@H](O)[C@@H](O)[C@@H]2[C@@H]3C(=O)N(C(C)(C)C)C(=O)[C@@H]3CC[C@@H]12 | -0.127 |
| CC(C)(C)N1C(=O)[C@H]2[C@H]3[C@H](O)[C@H](O)CC(=O)[C@@H]3CC[C@H]2C1=O | -0.0918 |
| CC(=O)OC[C@H]1O[C@H](CC=NO[C@H](C)c2cn([C@H](CO)Cc3ccccc3)nn2)C=C[C@@H]1OC(C)=O | 0.108 |
| C=Cc1ccc([C@H]2N[C@H](C(=O)O)CC[C@@H]2C)cc1 | -0.178 |
| O=C(C=Cc1ccc2c(c1)OCO2)c1ccc(F)cc1 | 0.278 |
| C[C@@H]1CC[C@H]2C(=O)O[C@@H](Cc3ccccc3)CN2[C@H]1c1ccc(Br)cc1 | -0.0997 |
| C=CC1=C[C@H](O)[C@@H]2O[C@@H]2C12OCCCO2 | -0.131 |
| CCN1C(=O)[C@H]2[C@H]3[C@H](O)[C@H](O)CC(=NO[C@@H](C)c4cn([C@H](CO)Cc5ccccc5)nn4)[C@@H]3CC[C@H]2C1=O | -0.0581 |

| Structure (SMILES) | composite z-score |
| --- | --- |
| CCOC(=O)[C@H](Cc1ccccc1)NC(=O)CCC1CC(OC(=O)NCc2ccc3c(c2)OCO3)CC2(CCCC(COC(=O)NCCC(C)C)O2)O1 (stereo partly specified) | 0.0252 |
| O=C1[C@H]2[C@H]3[C@H](O)[C@H](O)CC(=NOC[C@@H](O)COCc4ccco4)[C@H]3CC[C@H]2C(=O)N1C[C@@H]1CCCO1 | -0.0976 |
| CC(C)=NO[C@H](C)c1cn([C@H](CO)Cc2ccccc2)nn1 | -0.0932 |
| O=C1CCCC=C1C(O)CCCCBr (stereo unspecified) | 0.0242 |
| COC(=O)CC=C[C@@H](C)[C@@H](C=NOC[C@@H](O)[C@H]1O[C@@H]2OC(C)(C)O[C@@H]2[C@H]1O)NS(=O)(=O)c1ccc(C)cc1 | -0.215 |
| CCOC(=O)[C@H](Cc1ccccc1)NC(=O)CCC1CC(OC(=O)NCCc2ccc(F)cc2)CC2(CCCC(COC(=O)NCc3ccccc3)O2)O1 (stereo partly specified) | -0.0711 |
| COC(=O)CC=C[C@@H](C)[C@@H](C=NOC(C)CN1CCCc2nc(C)c(C)cc21)OC (stereo partly specified) | 0.0833 |
| O=C1CCCC=C1C(O)CCOC(c1ccccc1)(c1ccccc1)c1ccccc1 (stereo unspecified) | -0.158 |
| C[C@@H]1C=CCC(=O)OC[C@H]2O[C@@H](C=C[C@@H]2O)[C@H](C)C=CCC(=O)OC1 | 0.0903 |
| CO[C@@H]1C=CCC(=O)N[C@@H](C)C(=O)OC[C@@H](OC)[C@H](C)CCCC(=O)OC[C@H]1C | 0.0854 |
| Cc1ccc(S(=O)(=O)OC[C@H]2CN3[C@H](c4ccc(Br)cc4)[C@@H](C)CC[C@H]3C(=O)O2)cc1 | -0.0918 |
| CC(C)=CCCC(C)=CCON=C1C[C@@H](O)[C@@H](O)[C@@H]2[C@@H]3C(=O)N(C4CCCCC4)C(=O)[C@@H]3CC[C@@H]12 | -0.0048 |
| O=C1C=C[C@@H](O)[C@@H]2[C@@H]3C(=O)N(C[C@@H]4CCCO4)C(=O)[C@@H]3CC[C@@H]12 | -0.125 |
| CCOC(=O)[C@H](CC(C)C)NC(=O)CCC1CC(OC(=O)NCc2cccc3ccccc23)CC2(CCCC(COC(=O)NCCCN3CCCC3=O)O2)O1 (stereo partly specified) | -0.0328 |
| Cc1ccc(S(=O)(=O)N[C@H]2COC(=O)CC=C[C@@H](C)COC(=O)CC=C[C@@H]2C)cc1 | -0.163 |
| Cn1c(=O)n2n(c1=O)[C@H]1[C@H](O)[C@@H]3O[C@@H]3C(=O)[C@H]1CC2 | -0.172 |
| O=C1C[C@@H](O)[C@@H](O)[C@@H]2[C@@H]3C(=O)N(C[C@@H]4CCCO4)C(=O)[C@@H]3CC[C@@H]12 | 0.0547 |
| COc1ccc(O[C@H]2C=C[C@@H](c3ccccc3)O[C@@H]2CON=C2[C@H]3CCn4c(=O)n(-c5ccccc5)c(=O)n4[C@H]3[C@H](O)[C@@H]3O[C@H]23)cc1 | -0.0282 |
